Assay results as given in PubChem BioAssay (Tox21).
Results filed as inconclusive are left out. Activity calls are given as the source filed them. Unless noted, calls come from the whole dose curve; as a rule, active = well fitted curve in the direction sought with a large enough effect in the repeat runs; inconclusive = weak or mixed curves; inactive = no such curve, though single readings can be large; an effect the other way counts as inactive or inconclusive.

Experiments:
[1] = qHTS assay to identify small molecule antagonists of the estrogen receptor alpha (ER-alpha) signaling pathway using the BG1 cell line in the presence of 0.1 nM 17-beta-estradiol - cell viability counter screen (AID 1259241); note: nearly all actives have a fitted effect of over 40% in size
Method in brief: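 Following 5 days in phenol red-free medium with charcoal-stripped serum, VM7Luc4E2 cells received test compounds alongside 0.1 nM 17beta-estradiol (final) at 37C for 22 hr. Live cells were then quantified via protease-substrate fluorescence.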

[2] = qHTS assay to identify small molecule antagonists of the androgen receptor (AR) signaling pathway using the MDA cell line in the presence of 0.5 nM R1881 - cell viability counter screen (AID 1259242); note: nearly all actives have a fitted effect of over 45% in size
Method in brief: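 Concentration-response screen of compounds for toxicity in MDA-kb2 reporter cells: 16 hr at 37C with 0.5 nM R1881, endpoint live-cell protease fluorescence measured in the reporter wells.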

[3] = biological target: Estrogen receptor (Homo sapiens) (UniProt P03372); assay: qHTS assay to identify small molecule antagonists of the estrogen receptor alpha (ER-alpha) signaling pathway using the BG1 cell line in the presence of 0.1 nM 17-beta-estradiol (AID 1259244); note: nearly all actives have a fitted effect of over 50% in size
Method in brief: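 Compounds were tested against 0.1 nM (final) 17beta-estradiol in VM7Luc4E2 cells, which express full-length ER-alpha and an ERE-luciferase reporter; luminescence was recorded following 22 h exposure.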

[4] = qHTS assay to identify small molecule HDAC inhibitors - cell viability counter screen (AID 1259365); note: series mostly up to about 92 µM; nearly all actives have a fitted effect of over 50% in size
Method in brief: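 HCT-116 wild-type, overnight attachment; 2hr drug exposure, 37C; CellTiter-Glo luminescent ATP readout after 30min RT.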

[5] = qHTS assay to identify small molecule agonists of the sonic hedgehog signaling (Shh) pathway - cell viability counter screen (AID 1259366); note: nearly all actives have a fitted effect of over 50% in size
Method in brief: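 Compounds in DMSO were pin-transferred onto 3T3 Gli1-Luc cells that had settled 4hr; plates then stood 24hr at 37C and 5% CO2. One hour before the end, CellTiter-Fluor was added and fluorescence recorded.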

[6] = qHTS assay to identify small molecule antagonists of the sonic hedgehog signaling (Shh) pathway - cell viability counter screen (AID 1259367); note: nearly all actives have a fitted effect of over 55% in size
Method in brief: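 Cytotoxicity was assessed in parallel with Shh reporter activity by measuring live-cell protease fluorescence (CellTiter-Fluor) in NIH/3T3 cells stably carrying Gli1-Luc, treated with compound under conditioned medium stimulation for 23 hr plus 1 hr reagent incubation.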

[7] = qHTS assay to identify small molecule agonists of the sonic hedgehog signaling (Shh) pathway (AID 1259368; calls by dose curve;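 note: NIH/3T3-derived 3T3Gli1-Luc cells carrying a stable Gli1-driven firefly luciferase reporter; series mostly up to about 92 µM; nearly all actives have a fitted effect of over 15% in size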)
Method in brief: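 Hedgehog pathway agonism scored by increased firefly luciferase luminescence in 3T3Gli1-Luc cells treated 24 hr at 37 C; detection used a 30 min room-temperature reagent incubation.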

[8] = qHTS assay to identify small molecule antagonists of the sonic hedgehog signaling (Shh) pathway (AID 1259369; calls by dose curve; note: nearly all actives have a fitted effect of over 45% in size)
Method in brief: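 NIH/3T3 stable Gli1-Luc clone, 2,000 cells/well, 4hr settle; cpd + conditioned medium 24hr; Luc reagent 30min RT; luminescence.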

[9] = biological target: Estrogen receptor beta (Homo sapiens) (UniProt Q92731); assay: qHTS assay to identify small molecule antagonists of the estrogen receptor beta (ER-beta) signaling pathway (AID 1259378; active = well fitted inhibition curve with a large enough effect in the signal ratio in the repeat runs, not every such curve was filed as active; the % refers to the signal ratio; note: potency is the fitted concentration of half-maximal effect)
Method in brief: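 ER-beta-UAS-bla HEK293T (GripTite) cells in 2% charcoal-stripped FBS medium were preincubated 6 hr at 37C, dosed with compound, then stimulated with 1 nM E2 (final) for 16 hr; beta-lactamase reporter read by B/G FRET fluorescence after 2 hr substrate loading.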

[10] = qHTS assay to identify small molecule agonists of the estrogen receptor beta (ER-beta) signaling pathway - cell viability counter screen (AID 1259380); note: nearly all actives have a fitted effect of over 30% in size; note: potency is the fitted concentration of half-maximal effect
Method in brief: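 Measured: luminescence from CellTiter-Glo after 30 min at room temperature, added to wells already read for the LiveBLAzer FRET reporter (2 hr substrate); ER-beta-UAS-bla HEK293T cells had 16 hr compound treatment at 37C, 5% CO2.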

[11] = qHTS assay to identify small molecule antagonists of the estrogen receptor beta (ER-beta) signaling pathway - cell viability counter screen (AID 1259382); note: series mostly up to about 92 µM; nearly all actives have a fitted effect of over 55% in size
Method in brief: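 Readout: luminescence, CellTiter-Glo, same wells as bla assay. System: ER-beta-UAS-bla GripTite HEK293T, 2% charcoal-stripped FBS. Exposure: compounds plus 1nM 17-beta-estradiol, 16 hr, 37C.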

[12] = biological target: Estrogen receptor (Homo sapiens) (UniProt P03372); assay: qHTS assay to identify small molecule agonists of the estrogen receptor alpha (ER-alpha) signaling pathway in the presence of an antagonist (AID 1259383; calls by dose curve; note: top concentration of the series differs between compounds; nearly all actives have a fitted effect of over 15% in size)
Method in brief: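 Quantitative HTS confirmation: compounds titrated at 15 concentrations onto estrogen-deprived VM7Luc4E2 cells carrying a four-ERE luciferase construct, with ICI-182,780 present at 10.0nM final. Signal is luminescence after 22hr exposure.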

[13] = qHTS assay to identify small molecule phospholipidosis (PLD) inducers (AID 1259344; active = well fitted curve in the direction sought with a large enough effect; an effect the other way counts as inactive or inconclusive)
Method in brief: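 Cells (HepG2, 900 per well) attach for 4 h, receive LipidTOX Red and compound together, incubate 24 h at 37 C, are fixed 30 min with paraformaldehyde/Hoechst, then imaged at one site per well.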

[14] = qHTS assay to identify small molecule HDAC inhibitors (AID 1259364);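 note: wild-type HCT-116 cells with endogenous class I/II HDAC activity; top concentration of the series differs between compounds; nearly all actives have a fitted effect of over 45% in size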
Method in brief: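 Screening used wild-type human colon HCT-116 cells incubated overnight, dosed with compounds for 2 hours, and assayed with a homogeneous luminogenic HDAC I/II reagent for 30 minutes at room temperature.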

[15] = biological target: Estrogen receptor beta (Homo sapiens) (UniProt Q92731); assay: qHTS assay to identify small molecule agonists of the estrogen receptor beta (ER-beta) signaling pathway (AID 1259377; active = well fitted activation curve with a large enough effect in the signal ratio in the repeat runs, not every such curve was filed as active; the % refers to the signal ratio)
Method in brief: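 qHTS in ER-beta-UAS-bla HEK293T cells: 6 hr settling, then 16 hr compound at 37C, then LiveBLAzer substrate 2 h at RT before fluorescence reading.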

[16] = qHTS assay to identify small molecule agonists of the androgen receptor (AR) signaling pathway in the presence of an antagonist - cell viability counter screen (AID 1259379);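 note: MDA-kb2 human breast cancer cells carrying an MMTV luciferase reporter; series mostly up to about 92 µM; nearly all actives have a fitted effect of over 25% in size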
Method in brief: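 MDA-kb2 viability measured by CellTiter-Fluor fluorescence in the same wells as the luciferase signal; nilutamide 3.0uM final; 15-point compound titration; 16 hr at 37C.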

[17] = qHTS assay to identify small molecule agonists or antagonists of the thyroid stimulating hormone receptor (TSHR) signaling pathway - wild type cell line counter screen (AID 1259384; calls by dose curve)
Method in brief: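 Wild-type HEK293 cells were plated 18 h at 37 C/5% CO2, pin-dosed with compound plus Ro20-1724 medium, held 30 min at room temperature, then given cAMP-d2 and anti-cAMP-cryptate; fluorescence was read after 1 h. Fifteen concentrations, triplicate.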

[18] = biological target: Thyrotropin receptor (Homo sapiens) (UniProt P16473); assay: qHTS assay to identify small molecule antagonists of the thyroid stimulating hormone receptor (TSHR) signaling pathway (AID 1259385; calls by dose curve; note: nearly all actives have a fitted effect of over 20% in size; note: potency is the fitted concentration of half-maximal effect)
Method in brief: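 TSHR-HEK293 cells were plated and held 18 h at 37C/5% CO2, then given compound plus Ro20-1724 and stimulated with TSH at 1.5 ng/mL final. After 30 min at room temperature, cAMP was detected with cAMP-d2/anti-cAMP-cryptate (1 h) by fluorescence.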

[19] = biological target: Androgen receptor (Homo sapiens) (UniProt P10275); assay: qHTS assay to identify small molecule agonists of the androgen receptor (AR) signaling pathway in the presence of an antagonist (AID 1259381; calls by dose curve; note: nearly all actives have a fitted effect of over 15% in size)
Method in brief: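 Luminescent ONE-Glo read, 30min at room temperature, follows 16hr compound exposure (15 concentrations) of MDA-kb2 cells at 37C, 0% CO2, with nilutamide added at 3.0uM final.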
% is set by controls: 0 for no effect and ±100 for the full control effect.

Thyrotropin receptor (Homo sapiens), sequence (P16473 whole entry, looked up): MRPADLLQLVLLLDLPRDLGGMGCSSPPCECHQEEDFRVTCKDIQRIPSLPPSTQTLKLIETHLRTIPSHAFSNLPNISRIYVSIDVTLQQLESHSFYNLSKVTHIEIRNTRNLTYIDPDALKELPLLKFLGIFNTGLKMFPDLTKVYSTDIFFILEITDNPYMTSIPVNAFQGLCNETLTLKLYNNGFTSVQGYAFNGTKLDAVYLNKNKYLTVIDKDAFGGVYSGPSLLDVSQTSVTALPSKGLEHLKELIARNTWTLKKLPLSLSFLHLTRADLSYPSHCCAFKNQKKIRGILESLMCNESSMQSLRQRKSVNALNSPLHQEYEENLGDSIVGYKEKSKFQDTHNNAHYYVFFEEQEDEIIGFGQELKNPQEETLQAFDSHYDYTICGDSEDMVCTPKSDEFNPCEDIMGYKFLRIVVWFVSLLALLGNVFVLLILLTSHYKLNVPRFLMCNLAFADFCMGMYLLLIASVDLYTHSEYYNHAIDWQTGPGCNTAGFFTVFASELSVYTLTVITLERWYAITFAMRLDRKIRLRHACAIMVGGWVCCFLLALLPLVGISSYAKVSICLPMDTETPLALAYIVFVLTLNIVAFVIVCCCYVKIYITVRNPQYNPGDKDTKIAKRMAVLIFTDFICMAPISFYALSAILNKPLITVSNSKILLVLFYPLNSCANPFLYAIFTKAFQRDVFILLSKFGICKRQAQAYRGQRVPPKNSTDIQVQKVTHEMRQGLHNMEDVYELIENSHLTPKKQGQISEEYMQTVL
Estrogen receptor (Homo sapiens), sequence (P03372 whole entry, looked up): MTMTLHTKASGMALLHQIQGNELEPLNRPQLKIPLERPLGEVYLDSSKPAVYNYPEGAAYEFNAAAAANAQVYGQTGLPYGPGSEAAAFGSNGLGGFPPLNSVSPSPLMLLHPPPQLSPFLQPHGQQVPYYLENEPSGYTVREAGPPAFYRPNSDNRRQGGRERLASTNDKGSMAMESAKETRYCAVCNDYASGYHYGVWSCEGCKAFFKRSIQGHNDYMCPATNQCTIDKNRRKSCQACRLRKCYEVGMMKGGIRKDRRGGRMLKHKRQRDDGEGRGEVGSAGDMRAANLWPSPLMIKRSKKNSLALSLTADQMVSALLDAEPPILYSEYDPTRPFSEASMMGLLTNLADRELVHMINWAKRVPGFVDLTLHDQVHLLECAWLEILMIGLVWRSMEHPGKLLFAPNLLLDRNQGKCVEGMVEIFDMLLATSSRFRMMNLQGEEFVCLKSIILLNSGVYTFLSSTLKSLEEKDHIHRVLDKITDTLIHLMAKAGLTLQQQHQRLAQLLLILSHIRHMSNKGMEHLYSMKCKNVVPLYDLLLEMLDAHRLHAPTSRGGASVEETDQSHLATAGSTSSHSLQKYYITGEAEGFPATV
Estrogen receptor beta (Homo sapiens), sequence (Q92731 whole entry, looked up): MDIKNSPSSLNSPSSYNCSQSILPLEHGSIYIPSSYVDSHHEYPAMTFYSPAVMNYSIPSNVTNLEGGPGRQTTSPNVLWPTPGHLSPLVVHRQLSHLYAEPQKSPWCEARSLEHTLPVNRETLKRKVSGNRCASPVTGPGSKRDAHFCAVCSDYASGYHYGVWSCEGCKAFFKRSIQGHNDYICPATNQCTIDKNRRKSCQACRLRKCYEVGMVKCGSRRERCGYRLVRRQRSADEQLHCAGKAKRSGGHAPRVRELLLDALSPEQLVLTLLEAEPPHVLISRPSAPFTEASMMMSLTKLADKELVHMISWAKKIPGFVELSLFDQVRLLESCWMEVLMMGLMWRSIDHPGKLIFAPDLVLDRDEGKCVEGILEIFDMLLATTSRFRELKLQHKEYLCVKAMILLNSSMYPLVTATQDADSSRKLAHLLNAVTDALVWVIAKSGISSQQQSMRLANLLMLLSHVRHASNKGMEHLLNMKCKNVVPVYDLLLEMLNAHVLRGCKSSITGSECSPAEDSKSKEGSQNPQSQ
Androgen receptor (Homo sapiens), sequence (P10275 whole entry, looked up): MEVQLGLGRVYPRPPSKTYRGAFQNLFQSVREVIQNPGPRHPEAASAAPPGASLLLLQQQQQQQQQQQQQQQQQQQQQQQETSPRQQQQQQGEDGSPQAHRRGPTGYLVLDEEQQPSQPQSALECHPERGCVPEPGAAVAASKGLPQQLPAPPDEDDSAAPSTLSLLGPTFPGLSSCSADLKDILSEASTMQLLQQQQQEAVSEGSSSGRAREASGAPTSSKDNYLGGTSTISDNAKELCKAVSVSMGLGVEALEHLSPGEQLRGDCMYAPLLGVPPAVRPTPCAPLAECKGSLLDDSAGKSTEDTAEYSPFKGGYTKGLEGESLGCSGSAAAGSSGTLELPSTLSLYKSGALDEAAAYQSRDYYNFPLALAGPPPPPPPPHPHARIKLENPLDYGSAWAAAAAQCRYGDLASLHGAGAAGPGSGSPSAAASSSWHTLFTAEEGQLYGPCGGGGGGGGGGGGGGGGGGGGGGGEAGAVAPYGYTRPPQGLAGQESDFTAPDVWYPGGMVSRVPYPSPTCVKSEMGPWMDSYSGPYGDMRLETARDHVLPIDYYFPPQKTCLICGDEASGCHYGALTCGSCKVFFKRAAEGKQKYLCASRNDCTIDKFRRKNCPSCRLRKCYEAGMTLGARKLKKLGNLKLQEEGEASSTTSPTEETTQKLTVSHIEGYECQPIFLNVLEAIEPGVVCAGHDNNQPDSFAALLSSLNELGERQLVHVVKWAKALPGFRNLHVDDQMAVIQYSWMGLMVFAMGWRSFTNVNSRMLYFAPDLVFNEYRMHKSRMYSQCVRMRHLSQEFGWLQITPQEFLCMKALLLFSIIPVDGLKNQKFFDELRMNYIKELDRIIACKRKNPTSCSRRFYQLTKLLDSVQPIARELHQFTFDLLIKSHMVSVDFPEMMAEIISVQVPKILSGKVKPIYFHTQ

ClC(Cl)(Cl)c1ccc(C(Cl)(Cl)Cl)cc1
inactive: Potency [1] | Potency [2] | Potency [3] | outcome [4] | Potency [5] | Potency [6] | outcome [7] | Potency [8] | Potency [9] | Potency [10] | Potency [11] | Potency [12]

Cn1c(NCCN(CCO)CCCc2ccc([N+](=O)[O-])cc2)cc(=O)n(C)c1=O
inactive: Potency [1] | Potency [2] | Potency [13] | Potency [14] | outcome [4] | Potency [5] | Potency [6] | Potency [8] | Potency [15] | Potency [9] | Potency [16] | Potency [10] | Potency [11] | Potency [17] | Potency [18]

CC1(C)CCC(C)(C)c2cc(NC(=O)c3ccc(C(=O)O)cc3)ccc21
inactive: Potency [1] | Potency [2] | Potency [13] | Potency [14] | outcome [4] | Potency [6] | outcome [7] | Potency [8] | Potency [16] | Potency [11] | Potency [17] | Potency [18]
active: Potency [9] 18.8 µM

CN(C)CC/C=C1\c2ccccc2COc2ccccc21
inactive: Potency [1] | Potency [2] | Potency [13] | Potency [14] | outcome [4] | Potency [6] | outcome [7] | Potency [16] | Potency [19] | Potency [17]
active: Potency [10] 26.6 µM | Potency [18] 29.8 µM

Cc1c(Cn2ccnc2)c2ccccc2n1CCC(=O)O
inactive: Potency [1] | Potency [2] | Potency [13] | Potency [14] | outcome [4] | Potency [5] | Potency [6] | Potency [8] | Potency [15] | Potency [9] | Potency [16] | Potency [10] | Potency [11] | Potency [17] | Potency [18]

CC(=O)O[C@@H]1C(=O)O[C@@H]2[C@H]1OC(=O)[C@@H]2OC(C)=O
inactive: Potency [1] | Potency [2] | PLD induction [13] 0.969% [at 7.66 µM] | Potency [14] | outcome [4] | Potency [5] | Potency [6] | outcome [7] | Potency [15] | Potency [9] | Potency [16] | Potency [10] | Potency [11] | Potency [12] | Potency [17] | Potency [18]

Cc1ccccn1
inactive: Potency [1] | Potency [2] | Potency [13] | Potency [14] | outcome [4] | Potency [5] | Potency [6] | outcome [7] | Potency [8] | Potency [15] | Potency [9] | Potency [16] | Potency [10] | Potency [11]

CC(=O)Nc1ccc(/C=N/NC(N)=S)cc1
inactive: Potency [1] | Potency [2] | Potency [13] | Potency [14] | outcome [4] | Potency [5] | Potency [6] | outcome [7] | Potency [8] | Potency [16] | Potency [10] | Potency [11] | Potency [17]

CCN(CCO)CCCC(C)Nc1ccnc2cc(Cl)ccc12 (stereo not drawn)
inactive: activity change, negative = cytotoxicity [1] -6.05% [at 8.39 µM] | viability change, negative = cytotoxic [2] -0.563% [at 8.39 µM] | Potency [13] | activity change, negative = inhibition [14] 16.3% [at 8.39 µM] | activity change, negative = cytotoxicity [4] 0.62% [at 8.39 µM] | viability change, negative = cytotoxic [5] -3.56% [at 8.39 µM] | viability change, negative = cytotoxic [6] 1.32% [at 8.39 µM] | activity change, negative = inhibition [8] 5.56% [at 8.39 µM] | activity change, negative = cytotoxicity [16] -1.54% [at 8.39 µM] | activity change, negative = cytotoxicity [10] 3.81% [at 8.39 µM] | activity change, negative = cytotoxicity [11] -2.09% [at 8.39 µM] | cAMP activity change [17] -5.44% [at 8.39 µM, hits give high values] | activity change, negative = inhibition [18] -2.73% [at 8.39 µM]
